NPC1 prom act: qHTS Assay for NPC1 Promoter Activators; Huh7 NPC1 promoter luciferase reporter, 24 h; Potency, µM (top dose mostly 9.22 µM), for the others: top-dose activation, usual class: activators; hit rate 2.4% among 320,000; AID 485313, 2010; note: % of control where 0% means no effect; nearly all actives have a fitted effect of over 60% in size
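NPC1 promoter–luciferase Huh7 cells; 24 h compound; luminescence.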
FLuc modulator: qHTS profiling assay for firefly luciferase inhibitor/activator using purifed enzyme and Km concentrations of substrates (counterscreen for miR-21 project); Luciferin 4-monooxygenase (Photinus pyralis), P08659; purified FLuc, Km substrates, luminescence inhibition; Potency, µM (top dose mostly 57.5 µM), for inactives: at the top dose activity change, negative = inhibition, hits mostly inhibitors; hit rate 6.9% among 360,000; AID 588342, 2011;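 note: plate controls were vehicle for no effect and reference inhibitor for full effect; nearly all actives have a fitted effect of over 55% in size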
Target sequence (P08659 whole entry, looked up): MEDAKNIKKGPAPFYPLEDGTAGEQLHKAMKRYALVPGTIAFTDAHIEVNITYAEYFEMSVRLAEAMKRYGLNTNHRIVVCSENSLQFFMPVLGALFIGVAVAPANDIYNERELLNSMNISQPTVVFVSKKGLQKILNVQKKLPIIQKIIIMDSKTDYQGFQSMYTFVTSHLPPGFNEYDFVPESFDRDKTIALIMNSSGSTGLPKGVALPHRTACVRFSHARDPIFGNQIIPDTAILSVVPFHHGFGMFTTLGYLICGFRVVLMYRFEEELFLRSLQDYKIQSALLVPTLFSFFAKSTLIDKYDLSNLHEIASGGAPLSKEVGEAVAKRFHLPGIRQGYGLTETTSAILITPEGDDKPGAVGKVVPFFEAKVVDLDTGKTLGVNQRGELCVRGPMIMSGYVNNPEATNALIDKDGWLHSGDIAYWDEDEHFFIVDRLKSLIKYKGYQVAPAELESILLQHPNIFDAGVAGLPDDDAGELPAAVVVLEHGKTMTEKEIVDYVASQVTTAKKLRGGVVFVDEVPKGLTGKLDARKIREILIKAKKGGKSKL
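Biochemical qHTS of compounds, final roughly 60 µM downward over six points, against 10 nM purified firefly luciferase using Km concentrations of substrates (10 uM D-luciferin, 10 uM ATP) in Tris acetate pH 7.5 buffer; luminescence output.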
SMN2 splice up: qHTS Assay for Enhancers of SMN2 Splice Variant Expression. HEK293 SMN2-luciferase splicing reporter, luminescence, 30-36 h. Potency, µM (series often up to 46.1 µM), inactives show at the highest dose activity change, positive = activation, most hits filed as activators. hit rate 2.8% among 210,000; note: % of control where 0% means no effect; nearly all actives have a fitted effect of over 55% in size
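HEK293 cells carry an SMN2 […]–luciferase reporter in which exon 7 inclusion puts luciferase in frame. Cells were plated 10-12 h before compound addition, then incubated 30-36 h at 37C. ONE-Glo luminescence was read; sodium butyrate at 4.5 mM final served as control.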
Rab9 prom act: qHTS Assay for Rab9 Promoter Activators; Huh7 Rab9 promoter-luciferase reporter, luminescence, 24 h; Potency, µM (top dose mostly 9.22 µM), for the others: at the highest dose activation, negative = inhibition, hits mostly activators; hit rate 2.8% among 320,000; AID 485297, 2010; note: % of control where 0% means no effect; nearly all actives have a fitted effect of over 60% in size
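Luminescence from Amplite-detected luciferase (10 minutes, ambient) reports Rab9 promoter activation. Before that, stable Rab9-luciferase Huh7 cells (1500/well, reduced-serum OP-MEM I plus 10% FBS) were exposed to compound for 24 hours at 37C.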
ELG1 genotoxic: qHTS screen for small molecules that induce genotoxicity in human embryonic kidney (HEK293T) cells expressing luciferase-tagged ELG1; HEK293T ELG1-luciferase reporter, luminescence, 16 h; Potency, µM (highest dose often 46 µM), without a hit: at the highest dose activity change, positive = activation, usual class: activators; hit rate 1.3% among 330,000; note: % of control where 0% means no effect; nearly all actives have a fitted effect of over 60% in size
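Genotoxicity was scored as increased ELG1-luciferase reporter signal, measured by ONE-Glo luminescence (30 min, room temperature). Compound or vehicle exposure of the HEK293T reporter cells lasted 16 hr at 37°C.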
uPA generation: qHTS for Inhibitors of Cell Surface uPA Generation; cell surface uPA generation assay, qHTS; Potency, µM (doses to about 38.3 µM), for the others: at the top dose activity change, negative = inhibition, actives largely listed as inhibitors; hit rate 0.31% among 330,000; active = well fitted inhibition curve with a large enough effect; inconclusive = small, poorly fitted or top-dose-only effect; inactive = no such curve, though single readings can be large or run the other way; tested in mouse RAW 264.7 cells; note: % is set by controls: 0 for no effect and ±100 for the full control effect; nearly all actives have a fitted effect of over 55% in size
The depositor's hits bear a star; ? = inconclusive; . = no result given; [ ] = dose if it differs, or a comment. Only some compounds are listed: those with a hit (about 7.3% of all), similar ones and a draw of the others. Unless noted, calls come from the whole dose curve; as a rule, active = well fitted curve in the direction sought with a large enough effect; inconclusive = small, poorly fitted or top-dose-only effect, or another doubt; inactive = no such curve, though single readings can be large; an effect the other way counts as inactive or inconclusive. Potency is the fitted concentration of half-maximal effect.

SMILES	NPC1 prom act	FLuc modulator	SMN2 splice up	Rab9 prom act	ELG1 genotoxic	uPA generation
CCOc1ccccc1-c1nc(-c2ccc(-c3ccccc3)nc2OCC)no1	.	0%	1%	.	.	.
CCOC(=O)CN1C(=O)N(c2ccc(C)c(C)c2)S(=O)(=O)c2ccccc21	.	-6%	.	.	.	.
CC(=O)c1sc(NC(=O)c2ccc(Br)o2)nc1C	?	19µM*	.	27%[1.84 µM]	16µM*	?
N/C(=N\OC(=O)C1CCCCC1)c1ccc(Cl)cc1	20%	11µM*	.	9%	?	22%
CCC(C)c1ccc(OCC(=O)Nc2cccc(-c3nc4ncccc4o3)c2)cc1 (stereo not drawn)	.	7.6µM*	3%	.	.	.
Cc1ccc2nc(-c3ccccn3)oc2c1	1.6µM*	1.9µM*	7.1µM*	0.63µM*	?	-10%
NC(=O)C1CCN(c2nc(-c3ccc(N4CCCCC4)nc3)cs2)CC1	.	4.8µM*	.	.	.	.
COc1ccc(N2CCN(c3cc(C)c4ccccc4n3)CC2)cc1	-11%	0%	-28%	0%	-11%	5%
O=C(N/N=C/c1cccs1)c1cccc(NC(=O)c2ccc(Cl)cc2)c1	-3%	-14%	-17%	-1%	?	.
CNS(=O)(=O)c1cc(-c2nnc(Nc3ccc(NC(C)=O)cc3)c3ccccc23)ccc1C	0%	?	.	4%	-5%	0%
O=C(N/C(=C/c1ccccc1)C(=O)N1CCCCC1)c1ccccc1	3.5µM*	7.6µM*	.	2.8µM*	18µM*	-1%
Cc1ccc(/C=C2\C(=O)ON=C2c2ccccc2)o1	1%	1.1µM*	.	-12%	1%	-4%
CCc1ccc(NC(=O)c2ccc3nc(N)sc3c2)cc1	?	12µM*	?	?	?	-6%
COc1ccc(CCNC(=O)CCCCC(=O)NCCc2ccc(OC)c(OC)c2)cc1OC	.	.	.	.	.	1%
O=C(Nc1ccc(Cl)c(S(=O)(=O)N2CCOCC2)c1)c1cn2ccccc2n1	-4%	1%	-50%	-7%	-7%	8%
Cc1ccc(-n2c(C)cc(C(=O)Cn3nc(C(=O)O)c4ccccc4c3=O)c2C)cc1	0%	5.4µM*	.	8%	4%	-2%
CCC1CCc2sc(C(=O)NC3CCN(Cc4ccccc4)CC3)cc2C1 (stereo not drawn)	-8%	-9%	.	-7%	?	?
N/C(=N\OC(=O)CCCOc1ccc(Cl)cc1Cl)c1ccccn1	-8%	-19%	-3%	0%	2%	1%
COc1ccc(-c2cc3ccccc3oc2=O)cc1NC(=O)c1ccc([N+](=O)[O-])o1	21%	-9%	6%	3.5µM*	8%	-6%
Cc1ccc(NC(=O)c2ccc3c(c2)OCCO3)cc1C	0.63µM*	0.27µM*	.	0.32µM*	?	-3%
O=c1ccc(-c2ccc(S(=O)(=O)N3CCCCC3)o2)n[nH]1	-1%	0%	.	2%	-1%[9.26 µM]	0%
Cn1ccc(NC(=O)Nc2ccc(Cl)cc2Cl)n1	?	15µM*	14µM*	?	?	0%
O=C(OCC(=O)N1CCc2ccccc21)c1ccccc1	-1%	9.5µM*	2%	6%	?	-3%
O=C(Nc1cccc(F)c1)N1CC[C@@]2(CCCN(C(=O)c3csnn3)C2)C1	.	.	-16%	.	.	.
COc1ccccc1C(=O)OCc1cc(=O)n2nc(C(C)C)sc2n1	.	-16%	.	.	.	.
c1ccc(-n2nc3c(ccc4cnnc43)[nH]2)cc1	2.5µM*	7.6µM*	?	1.8µM*	?	-3%

Assay outcomes: PubChem BioAssay, National Center for Advancing Translational Sciences (NCATS)
